# Bioassay records: PubChem BioAssay, The Scripps Research Institute Molecular Screening Center
# This is a sample that favours compounds with a hit; in the whole collection about 3.5% have one here.
# MITF inh: inhibitors of human MITF. O75030. AlphaScreen MITF homodimerization, bead proximity signal. inhibition, % at 2.6 µM. 0.91% of 650,000 active. AID 1259374; in the data active = inhibition above about 50%;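 also: 0% = vehicle wells with protein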
# GPR151 ag: human GPR151 activation; Q8TDV0; PathHunter beta-arrestin GPR151 cells, luminescence; AID 1508602; activation, % at 11.2 µM; 1% of 650,000 active; in the data active = activation above about 4.9%;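 also: 0% = median of compound wells and 100% = cells with positive control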
# Target sequence (Q8TDV0 whole entry, looked up): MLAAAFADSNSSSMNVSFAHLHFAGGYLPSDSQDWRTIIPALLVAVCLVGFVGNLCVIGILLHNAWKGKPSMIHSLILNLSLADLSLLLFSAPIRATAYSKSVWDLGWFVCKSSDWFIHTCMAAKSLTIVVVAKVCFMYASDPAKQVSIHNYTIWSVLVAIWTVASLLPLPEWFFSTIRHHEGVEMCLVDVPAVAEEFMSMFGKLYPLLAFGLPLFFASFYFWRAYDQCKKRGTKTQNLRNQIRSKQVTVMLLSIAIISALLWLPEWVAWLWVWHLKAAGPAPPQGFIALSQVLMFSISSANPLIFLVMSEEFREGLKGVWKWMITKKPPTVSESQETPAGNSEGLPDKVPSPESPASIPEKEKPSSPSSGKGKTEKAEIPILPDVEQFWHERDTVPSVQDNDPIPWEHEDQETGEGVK
# FBW7 activator: activators of human E3 ligase FBW7. AlphaScreen FBW7–phospho-cyclin E peptide binding, activator screen. AID 1259310. normalized activity (activation), % at 26.1 µM. 0.13% of 650,000 active; in the data active = normalized activity above about 1.9%;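 also: purified mutant Fbw7 with reduced substrate affinity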
# TEAD-YAP inh: TEAD-YAP interaction inhibition. 1.4% of 640,000 active. inhibition, % at 9.12 µM. HEK-TIYL cells, TEAD-Gal4/YAP UAS-luciferase luminescence; in the data active = inhibition above about 32%;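 also: 0% = median of test compound wells and 100% = reference inhibitor wells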
# MITF confirm: human MITF inhibition, confirmation. shares compounds with MITF inh. AlphaScreen MITF homodimerization, biotin/His-MITF beads. inhibition, % at 2.6 µM. 16% of 4,700 active. AID 1259372;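 active = inhibition above a cutoff derived from the DMSO control wells, cut at about 28% in these data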;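 also: 0% = MITF dimer wells with DMSO only; inhibitors lower the bead chemiluminescence by keeping MITF from dimerizing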
# AS interf DR: counter-screen: compounds optically interfering with AlphaScreen. shares compounds with MITF inh. AlphaScreen optical interference counterscreen, cell-free. IC50, µM. 6% of 480 active. AID 1259373; call rule not given here
# AS interf ctr: AlphaScreen optical interference, counter-screen | 7.6% of 4,700 active | LysRS AlphaScreen counterscreen, signal interference, triplicate | inhibition, % at 2.6 µM | shares compounds with MITF inh;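 active = inhibition above a cutoff derived from the DMSO control wells, cut at about 30% in these data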
# Starred values were filed as active, the others as inactive; · = no result shown.
SMILES,MITF inh,GPR151 ag,FBW7 activator,TEAD-YAP inh,MITF confirm,AS interf ctr,others
Clc1ccc(OCCCCn2ccnc2)cc1Cl,55*,-2,0,-1,13,17,
CCN1CCN(CCCNC(=O)COc2ccc3c(c2)C(=O)CC(C)(C)O3)CC1,57*,1,0,6,-1,10,
O=C(CSc1nnnn1C1CCCC1)c1ccccc1F,116*,-2,0,-62,-8,24,
FC(F)(F)c1ccc(Cn2cnc3c(NC4CC4)nc(Nc4ccc(N5CCOCC5)cc4)nc32)cc1,7,2,0,-7,·,·,
COCCSc1nnc(-c2cnccn2)n1C,75*,0,0,4,9,20,
CN(C)CCCn1c(SCc2ccccc2)nnc1-c1ccncc1,73*,0,0,-8,9,11,
Cc1cnc(-c2ccc(C(=O)N3CCN(C)CC3)cc2)nc1NCCCN1CCCC1=O,-4,-1,0,5,·,·,
Cc1ccc(NC(=O)c2sc3nc4c(c(-c5ccco5)c3c2N)CCCC4)cc1,51*,1,0,-5,-14,-3,
CCOC(=O)C1CCN(C(=O)C2CCN(Cc3ccc(CC)cc3)CC2)CC1,61*,-2,0,13,7,16,
Cc1ccc2onc(CC(=O)Nc3cccnc3Cl)c2c1,0,0,1,-21,·,·,
O=C(NCCCN1CCCC1)c1ccccc1Cl,55*,0,0,-3,-1,1,
CC1CC(C)CN(S(=O)(=O)c2ccc(C(=O)Nc3sc4c(c3C(N)=O)CCCCC4)cc2)C1 (centres undefined),71*,-1,0,5,-5,-4,
COC(=O)CCC(=O)NNc1ccc([N+](=O)[O-])cc1,-4,1,0,-3,·,·,
CN1CCN(CC(=O)N(c2ccccc2)c2ccc(O)cc2)CC1,75*,2,0,-3,12,16,
COc1ccc(Nc2nc3[nH]c(=O)cc(O)c3s2)cc1,-17,0,0,-7,·,·,
COC(=O)c1ccc(NC(=O)CSc2nnc(-c3ccccc3N)n2C)cc1,-2,0,0,12,·,·,
Cc1sc(NC(=O)CN(Cc2ccc(F)cc2)C(=O)C(C)(C)C)c(C(N)=O)c1C,68*,1,0,7,8,13,
Cc1cccc(NC(=O)C2C3C=CC(C4CC34)C2C(=O)O)c1C (centres undefined),55*,4,0,5,17,15,
COc1cc(CN2CCN(Cc3cccc(Br)c3)CC2)cc2c1OCO2,65*,0,0,1,1,14,
COc1ccc2c(c1)CC(C(=O)Nc1ccc(-c3cn[nH]c3)cc1OCC#N)CO2 (centres undefined),52*,0,0,2,43*,19,AS interf DR=>6.5
O=S(=O)(Cc1ccccc1)N1CCC(Cc2ccccc2)CC1,-4,1,0,3,·,·,
O=C(Nc1ccc(N2CCOCC2)cc1)c1csc(Nc2ccncn2)n1,33,1,0,-15,·,·,
CCOc1ccc(CN2CCC(C(=O)NCc3ccco3)CC2)cc1,83*,-2,0,2,14,14,
CN(C)c1nc(-c2ccccn2)nnc1-c1ccccc1,102*,0,-1,-20,107*,100*,
CC1CCCCN1CC(=O)Nc1ccccc1C(N)=O (centres undefined),-12,2,0,-1,·,·,
SMILES,MITF inh,GPR151 ag,FBW7 activator,TEAD-YAP inh,MITF confirm,AS interf ctr,others
O=C(CN1C(=O)CCC1=O)Nc1nc2c(Cl)ccc(Cl)c2s1,12,0,0,-3,·,·,
O=C(NC(=S)Nc1ccc(N2CCOCC2)c(Cl)c1)c1cc2ccccc2o1,-12,2,0,-5,·,·,
Clc1cc(Br)ccc1OCCn1ccnc1,54*,-1,0,-14,0,5,
Cc1ccc(CN2CCN(Cc3ccccn3)CC2)cc1,68*,-1,0,-2,-3,1,
C=C1C(C(=O)NCc2ccco2)C1C(=O)NCc1ccco1 (centres undefined),63*,0,0,0,67*,13,AS interf DR=>7.7
COc1cc(CN2CCN(C3CCC(c4ccccc4)CC3)CC2)cc(OC)c1OC (centres undefined),69*,-1,0,4,6,-7,
O=C(Cc1c(F)cccc1Cl)N1CCC(c2cccnc2)CC1,4,1,0,5,·,·,
CN(C)C(=O)N1CCN(S(=O)(=O)c2cccc([N+](=O)[O-])c2)CC1,77*,0,0,13,30*,-6,AS interf DR=>6.5
COc1cccc(NC(=S)N(CCCN2CCC(C)CC2)Cc2cccs2)c1,79*,-2,0,-12,-5,-2,
CCN1CCN(CCOc2cccc(Cl)c2Cl)CC1,72*,2,0,-2,8,14,
COc1cccc(NC(=O)c2ccc(F)c(S(=O)(=O)N(C)Cc3ccccc3)c2)c1,-6,2,0,-4,·,·,
CCCS(=O)(=O)N1CCN(Cc2nc3ccccc3[nH]2)CC1,67*,-1,0,-7,7,20,
CC(=O)c1cccc(-c2[nH]nc3nc(C4CC4)ccc23)c1,-12,0,-1,-67,·,·,
COc1cccc(C(=O)Nc2c3c(nn2-c2ccc(Oc4ccccc4)cc2)CSC3)c1,8,-1,1,6,·,·,
COc1cc(C(C)=O)ccc1OCCN1CCN(Cc2ccccc2)CC1,62*,-1,1,11,6,10,
COc1cc(CNc2cccc(C)c2)cc(OC)c1OC,55*,2,0,15,-2,2,
CC(=O)Nc1ccc(Nc2cc(C)nc(Nc3cnccn3)n2)cc1,5,1,0,-24,·,·,
Cn1c(=O)c(=O)n(C)c2cc(C(=O)NCc3ccco3)ccc21,-17,1,0,1,·,·,
COc1cccc(CN2CCN(C(=O)c3ccncc3)CC2)c1,81*,0,0,0,26,-15,
CC1Cc2ccccc2N1CC(=O)Nc1sc2c(c1C(N)=O)CCC2 (centres undefined),0,2,0,7,·,·,
Cc1ccc2occ(CN3CCC4(CC3)CC4C(=O)Nc3ccc(F)c(F)c3)c(=O)c2c1 (centres undefined),74*,0,0,-5,9,-3,
O=C(c1ccc2cc[nH]c2c1)N1CCNCC1,-9,-2,0,0,·,·,
O=S(=O)(Cc1ccccc1)N1CCN(Cc2ccccc2Cl)CC1,92*,1,0,5,11,11,
CN(C)CCCNC(=O)c1ccc(COc2ccccc2Br)cc1,-2,1,0,-6,·,·,
Cc1nnc(NC(=O)CN2CCOCC2)s1,-8,1,0,-6,·,·,
SMILES,MITF inh,GPR151 ag,FBW7 activator,TEAD-YAP inh,MITF confirm,AS interf ctr,others
CCC(=O)c1ccccc1OCCCCn1cncn1,74*,0,0,2,9,20,
Cc1cccc(C(=O)NC(=S)Nc2cccc(C(=O)O)c2)c1,-2,-1,0,-42,·,·,
O=[N+]([O-])c1ccc(Nc2nc(-c3ccncc3)cs2)cc1,51*,0,0,-15,-6,-2,
CCOc1ccc(C(=O)NC(=S)Nc2ccc(S(N)(=O)=O)cc2)cc1,53*,-1,1,10,-10,-7,
Cc1ccccc1NC(=O)CC(C)S(=O)(=O)c1cc2c(cc1C)NC(=O)CO2 (centres undefined),8,2,0,-7,·,·,
O=C(CN1CCCCC1)Nc1ccccc1N1CCOCC1,60*,1,0,-8,4,17,
